# Source: PubChem BioAssay AID463173 (ICCB-Longwood Screening Facility, Harvard Medical School, 2010)
# The whole screen tested about 52,000 compounds, of which about 4,300 (8.3%) were called active. Cut-off read from the data, not from the text of the source: active = survival mostly below about 52% (no sharp cut-off); inactive = mostly above about 56%. The entries come from a sample that favours actives as a whole.
# Tested on: DeltatarO mutant
# Assay: S. aureus survival, RN4220 and DeltatarO strains – OD600, teichoic acid synthesis inhibitors, primary screen (AID 463173)
# Details: S. aureus RN4220 wild type/DeltatarO growth, OD600, 18 h, active compounds read low, screened at 18.75 µg/mL (by protocol)
row,SMILES,survival
1,COc1ccc(-n2nc3c(N4CCCC(C(=O)NCCc5ccccc5C)C4)nnc(C)c3c2C)cc1 (stereo not given),70% (inactive)
2,Cc1ccc(C)c(NC(=O)CCOc2ccccc2)c1,77% (inactive)
3,Cc1nn(Cc2ccc(Cl)c(Cl)c2)c(C)c1NC(=O)c1noc2c1CCc1ccccc1-2,46% (active)
4,Cc1ccc(N2CC(C(=O)NCCS(=O)(=O)N3CCN(c4ccc(F)cc4)CC3)CC2=O)cc1 (stereo not given),89% (inactive)
5,O=C(NC1CC(=O)N(c2ccccc2)C1)C(c1ccccc1)c1ccccc1 (stereo not given),89% (inactive)
6,Fc1ccccc1N1CCN(Cc2nnc(-c3ccc4c(c3)OCO4)o2)CC1,85% (inactive)
7,Cc1ccc(Cn2nnc3sc4c(c3c2=O)CCC(C)C4)cc1 (stereo not given),54% (active)
8,COCCN(Cc1ccco1)C(=O)c1cc2c(=O)[nH]c3ccc(C)cc3c2s1,53% (inactive)
9,Clc1ccc(-c2nc3ncccn3c2Nc2ccc3c(c2)OCCO3)cc1,89% (inactive)
10,O=C(Nc1ccc2nc(SCC(=O)N3CCOCC3)sc2c1)c1ccc(Br)cc1,83% (inactive)
11,CCCS(=O)(=O)N1CC(=O)N(c2ccccc2C)C(C)(C(=O)NC2CCCCC2)C1 (stereo not given),75% (inactive)
12,COc1ccc(OC)c(S(=O)(=O)Nc2cc3c(cc2C)n(C)c(=O)c(=O)n3C)c1,84% (inactive)
13,Cc1ccc(C)c(NC(=O)CCc2c(C)nn(-c3ccc(N4CCCC4)nn3)c2C)c1,67% (inactive)
14,Cc1cc(Cl)ccc1NC(=O)C1CCN(c2nnc(-n3c(C)ccc3C)s2)CC1,88% (inactive)
15,COc1cccc2sc(N(Cc3cccnc3)C(=O)C3CCCCC3)nc12,86% (inactive)
16,Cc1cccc(C)c1Nc1c(-c2ccccc2F)nc2cccc(C)n12,6% (active)
17,COc1ccc(-n2ncc(C(=O)NCCCN3CCCCC3)c2C2CCN(C(=O)OC(C)(C)C)CC2)cc1,73% (inactive)
18,Cc1ccc(CSc2nc(-c3cccs3)ccc2C#N)cc1,25% (active)
19,CC(=O)OC1=CN(Cc2ccccc2)S(=O)(=O)c2ccccc21,71% (inactive)
20,CCN(CC)C(=O)Cn1c(=O)sc2ccccc21,85% (inactive)
21,N#CCC(c1ccccc1)c1ccc2c(c1)OCO2 (stereo not given),92% (inactive)
22,COc1cccc(Cn2c(=O)n(-c3ccc(Br)cc3F)c(=O)c3sc4ccccc4c32)c1,96% (inactive)
23,COc1cccc2c1Oc1nc(-c3ccccc3)nc(SCC(=O)Nc3ccccc3)c1C2,81% (inactive)
24,CCCN(C(=O)c1c(C)oc2ncnc(N3CCOCC3)c12)c1ccc(Cl)c(Cl)c1,46% (inactive)

row,SMILES,survival
1,Cc1ccccc1NC(=O)Cn1nc(-c2ccc(F)cc2)c2cnc3ccccc3c21,25% (active)
2,CCCCn1cc2c(c1-c1ccc(Br)cc1)c(=O)n(C)c(=O)n2C,58% (inactive)
3,COCCCNC(=O)CSc1nc2cc(OC)c(OC)cc2c2nc(-c3ccccc3)nn12,78% (inactive)
4,Cc1ccc(CNC(=O)CCCCn2c(=O)c3ccccc3n(Cc3ccc(C)cc3)c2=O)cc1,67% (inactive)
5,COc1ccc(C(=O)Nc2ccc(-c3nnc4n3CCCCC4)cc2)cc1OC,57% (inactive)
6,Cc1[nH]c2ccc(-c3nnc(SCC(=O)N4c5ccccc5CCc5ccccc54)o3)cc2c1C,89% (inactive)
7,O=C1CC(c2ccccc2)Sc2ccccc2N1Cc1ccccc1F (stereo not given),96% (inactive)
8,CC[N+](C)(C)Cc1ccco1,80% (inactive)
9,CCC(C(=O)Nc1cccc(-c2nc3cccnc3s2)c1C)c1ccccc1 (stereo not given),92% (inactive)
10,Cc1cc(OCC(O)CN2CCN(c3cccc(Cl)c3)CC2)ccc1Cl (stereo not given),-1% (active)
11,N#Cc1c(N)nc2c(c1-c1ccccc1)CCCC2,102% (inactive)
12,CC(C)(C)OC(=O)N1C(C(=O)O)CSC1c1cccc(Br)c1 (stereo not given),101% (inactive)
13,CCOC(=O)c1c(NC(=O)c2cc(OC)c(OC)c(OC)c2)sc2c1CCCC2,81% (inactive)
14,COc1cc2oc(=O)c(CC(=O)NCc3ccc(OC)c(OC)c3)c(C)c2cc1Cl,71% (inactive)
15,CCC(C)NC(=O)c1ccc2c(c1)N(Cc1ccccc1F)C(=O)c1ccccc1S2=O (stereo not given),64% (inactive)
16,COC(=O)c1cc2sccc2n1Cc1nc(-c2cccc(Cl)c2)oc1C,83% (inactive)
17,Cc1ccc2c(=O)cc(C(=O)Nc3sc4c(c3C(=O)NCc3ccco3)CCC4)oc2c1,78% (inactive)
18,CC(C)Nc1ccc(-c2nc(-c3ccco3)no2)cc1[N+](=O)[O-],107% (inactive)
19,CCCCCOC(=O)CSc1nc2sc3c(c2c(=O)n1Cc1ccccc1)CC(C)(C)OC3,41% (active)
20,O=C1COc2cc(S(=O)(=O)CCC(=O)NC3CCCCC3)c(Cl)cc2N1,93% (inactive)
21,O=C(CSc1nccn1Cc1ccccc1)Nc1ccc2c(c1)OCCO2,71% (inactive)
22,CCOc1ccccc1NC(=O)c1cnn2c(C(F)F)cc(-c3ccccc3)nc12,58% (active)
23,CN1C(=O)CC(=O)N(C)c2cc(S(=O)(=O)N(C)Cc3ccccc3)ccc21,3% (active)
24,O=C(NCCc1ccccc1)c1ccc2c(c1)nc1n2CCOC1,109% (inactive)

row,SMILES,survival
1,CCS/C=C/C#CC1(O)CCCCC1,90% (inactive)
2,CS(=O)(=O)c1ncc(Cl)c(C(=O)N2CCN(c3cccc(Cl)c3)CC2)n1,17% (active)
3,COc1ccc(C)cc1NC(=O)CSc1nc2ccccc2nc1N1CCOCC1,73% (inactive)
4,CCc1ccc(NC(=O)CSc2ccc3nnc(CCNS(=O)(=O)c4ccc(OC)cc4)n3n2)cc1,81% (inactive)
5,COc1ccc(-c2noc(CSc3nnc(-c4ccncc4)n3-c3ccc(C)cc3)n2)cc1OC,67% (inactive)
6,CCc1ccc(OC(C)c2nc(-c3ccc(-n4cccc4)cc3)no2)cc1 (stereo not given),48% (inactive)
7,COc1ccccc1CNC(=O)CCC1N=C2c3ccccc3N=C(SCC(=O)Nc3ccc(F)cc3)N2C1=O (stereo not given),84% (inactive)
8,COc1ccc(-n2c(-c3ccc(Cl)cc3)cc3c2CC(C)(C)CC3=O)c(OC)c1,4% (active)
9,CC(=O)N1CCCC1c1nc2ccccc2n1Cc1cc(C)ccc1C (stereo not given),106% (inactive)
10,CCCNC(=O)c1c(NC(=O)c2ccc(C)cc2)sc2c1CCCCC2,65% (inactive)
11,CCc1ccccc1N1CC(c2nc3ccccc3n2CCCCOc2ccccc2)CC1=O (stereo not given),54% (inactive)
12,CC(NC1CCCC1)c1ccccc1 (stereo not given),84% (inactive)
13,CC(=O)Nc1cc(NC(C)=O)cc(-c2nc3ccccc3[nH]2)c1,83% (inactive)
14,O=C(C1CCN(S(=O)(=O)c2cccs2)CC1)N1CCN(c2cccc(Cl)c2)CC1,64% (inactive)
15,Cc1ccc(CCNC(=O)c2c(C)oc3ncn(CC(C)C)c(=O)c23)cc1,119% (inactive)
16,COC(=O)c1ccc(NC(=O)CCOc2ccccc2)cc1,69% (inactive)
17,CCOC(=O)c1c(-c2ccc(C)cc2)csc1NC(=O)c1nc(SCC)ncc1Cl,84% (inactive)
18,COc1ccccc1CNC(=O)CCn1c(=O)c2ccccc2n(CC(=O)Nc2ccc(C)cc2C)c1=O,86% (inactive)
19,Cc1cccc(C(=O)Nc2cc(-c3nc4cccnc4s3)ccc2C)c1,45% (active)
20,Cc1nc2sc(C(N)=O)c(N)c2c(-c2ccc(Br)cc2)c1C(=O)Nc1ccc(Cl)cc1,10% (active)
21,CCOc1ccccc1OCCCCn1c(-c2ccc(Cl)cc2)nc2ccccc2c1=O,45% (inactive)
22,Cc1ccc(Cl)cc1-n1c(=O)c2sc3ccccc3c2n(CC(=O)NC2CCCCC2)c1=O,77% (inactive)
23,Cc1c(C(=O)N2CCCCC2)c(S(=O)(=O)NCc2ccc(N(C)C)cc2)c(C)n1C,120% (inactive)
24,O=S(=O)(c1ccccc1)c1nc(-c2cccs2)oc1N1CCCCC1,116% (inactive)

row,SMILES,survival
1,CCOC(=O)c1c(NC(=O)CS(=O)(=O)c2ccc(C)cc2)sc2c1CCC(C)C2 (stereo not given),102% (inactive)
2,COc1ccc(CNC(=O)c2ccc(NC(=O)N3CCSc4ncccc43)cc2)c(OC)c1,81% (inactive)
3,COc1ccc(N2CCN(c3nc(-c4ccccc4F)nc4ccccc34)CC2)cc1,88% (inactive)
4,COc1cc(NC(=O)c2cc(Cl)c(OC)c(Cl)c2)ccc1NC(=O)c1cc2ccccc2o1,82% (inactive)
5,O=C(CSc1ncc2c(n1)-c1ccccc1N(Cc1ccc(F)cc1)S2(=O)=O)NCc1ccccc1,87% (inactive)
6,O=c1n(Cc2ccc([N+](=O)[O-])cc2)c2ccccc2c2nc(-c3ccccc3)nn12,129% (inactive)
7,Cc1ccc(CN2C(=O)C3(c4ccccc42)N(c2cccc(F)c2)C(=O)CS3(=O)=O)cc1 (stereo not given),75% (inactive)
8,CCOC(=O)c1cnc(SC2CCc3ccccc3C2=O)nc1N (stereo not given),79% (inactive)
9,COC(=O)c1ccc(Cl)cc1NC(=O)NC(C)c1c(-n2cccc2)sc(C)c1C (stereo not given),19% (active)
10,COC(=O)c1ccccc1NC(=O)c1ncoc1-c1ccco1,62% (inactive)
11,Oc1c(C(c2cccc(Cl)c2)N2CCOCC2)sc2nc(-c3ccco3)nn12 (stereo not given),84% (inactive)
12,Cc1ccc(S(=O)(=O)NCc2nc3cccnc3n2Cc2ccccc2Cl)c(C)c1,89% (inactive)
13,O=C(CO)N/N=C\c1c(F)cccc1Cl,51% (inactive)
14,O=C(Nc1nnc(S(=O)(=O)N2CCCc3ccccc32)s1)c1ccccc1Br,17% (active)
15,Cc1cccc(-n2c(CCN3C(=O)c4ccccc4C3=O)nc3ccccc3c2=O)n1,87% (inactive)
16,CCC1CN(C(=O)N2CCC(C(=O)Nc3ccccc3F)CC2)c2ccccc2O1 (stereo not given),74% (inactive)
17,COc1ccc(-c2ccc(Nc3ccc(C(=O)N4CCCCCC4)cc3)nn2)cc1,71% (inactive)
18,Cc1c(Cl)cccc1NC(=O)c1cc(-c2cccc(Cl)c2)on1,61% (inactive)
19,O=C(CSc1nccn1Cc1ccc(F)cc1)Nc1nc2ccccc2s1,83% (inactive)
20,CCCn1c(-c2ccc(F)cc2)cnc1SCC(=O)N1CCCCC1C (stereo not given),74% (inactive)
21,COc1ccc(CNc2nc(-c3ccc(Cl)cc3)cc(C(F)(F)F)n2)cc1,29% (active)
22,COc1cccc(-c2nnc3n(Cc4ccc(F)cc4)c(=O)c4ccccc4n23)c1,84% (inactive)
23,CCOC(=O)c1cccc2c1N[C@@H](c1ccc(F)cc1)[C@H]1CC=C[C@@H]21,4% (active)
